From ChEMBL document CHEMBL1857833, “Screening and optimization of specific chemical series against human African Trypanosomiasis (HAT)”
“And” between values parts separate entries of the source, which are not always exact repeats. Equal entries are not always repeated. Out of some 4,400 compounds screened, about 390 (8.9%) showed an effect of 50% or more. What follows is part of a selection rich in strong results, with near analogues and random picks from the rest.

system: Trypanosoma brucei; assay: DNDI: Inhibition of Human African Trypanosomiasis, SBRI 427, in vitro at 2 ug.mL-1; format: functional

Compound | % inhibition
Cc1cccc(Oc2ccc(/C(=N/O)n3ccnc3)cn2)c1 | 15%
CCOc1ccccc1CN/C(=N\O)c1cccnc1Oc1ccc(OC)cc1 | 98%
CCOc1cccc(Oc2ncccc2/C(N)=N/O)c1 | 10%
COc1ccc(Oc2ncccc2/C(=N/O)NCc2ccccc2)cc1 | 86%
Cc1ccc(Oc2ncccc2/C(=N/O)N2CC=CCC2)c2c1CCC2 | 14%
CCOc1ccccc1-c1nc(CN2CCCCC2)co1 | -1%
C#CC(CC)(CC)NCc1coc(-c2cccs2)n1 | -2%
Cc1ccc(C(C)NCc2coc(-c3cccc4ccccc34)n2)cc1 (stereo not drawn) | -2%
CCCN(CC1CC1)/C(=N\O)c1ccc(C)nc1Oc1cccc2cnccc12 | 23%
O/N=C(/c1ccc(Oc2cccc(F)c2)nc1)N1CCN(c2ccccc2)CC1 | 2%
Cc1ccc(/C(=N/O)NCC(C)(C)C)c(Oc2ccc3ccccc3c2)n1 | 96%
COCCN/C(=N\O)c1cccnc1Oc1cccc(C)c1C | 0%
COc1ccc(-c2nc(Cn3nc(N)cc3C)co2)cc1 | 25%
COc1ccc(-c2nc(CNC3CCCC(C)C3C)co2)cc1 (stereo not drawn) | 2%
CSc1ccc(Oc2nc(C)ccc2/C(=N/O)n2ccnc2)cc1 | -8%
Cc1ccc2cccc(Oc3cc(/C(=N/O)NC4CCC(C)CC4)ccn3)c2n1 (stereo not drawn) | 94%
Cc1ccc(-c2nc(CNC[C@@H]3CC[C@H]4C[C@@H]3C4(C)C)co2)cc1 | 99%
c1ccc(CN2CCC(NCc3coc(-c4cccc5ccccc45)n3)CC2)cc1 | 66%
O/N=C(\NCc1cc(F)ccc1F)c1ccc(Oc2ccc3ccccc3c2)nc1 | 31%
O/N=C(\NC1CCCCC1)c1cccnc1OCC(F)(F)F | 71%
COc1ccc(Oc2nc(C)ccc2/C(=N/O)N2CCSC2)cc1 | 27%
CCC1CCCCN1Cc1coc(-c2ccccc2Cl)n1 (stereo not drawn) | -10%

Compound | % inhibition
Cc1cccc(N2CCN(Cc3coc(-c4ccc(O)cc4)n3)CC2)c1C | 3%
COc1ccc(Oc2cc(/C(=N/O)NC3CCCCC3)ccn2)cc1 | 100%
COC(=O)C1CCN(/C(=N\O)c2ccc(C)nc2Oc2ccc3ccccc3c2)CC1 | 19%
COc1ccc(Oc2cc(/C(N)=N/O)ccn2)cc1 | 19%
CCN(CC)CCCNCc1coc(-c2cccc(C)c2)n1 | 95%
CCN(/C(=N\O)c1ccnc(Oc2ccc(F)c(Cl)c2)c1)C(C)C | 14%
CCCCN(C)Cc1coc(-c2ccc(OC)cc2)n1 | 9%
O/N=C(/c1ccc(Oc2cccc3c2CCCC3)nc1)N1CCN(c2ccccc2)CC1 | 9%
CC(NCc1coc(-c2ccc(C(F)(F)F)cc2)n1)c1ccccc1 (stereo not drawn) | 2%
CCC(NCc1coc(-c2ccc(OC)cc2)n1)c1ccccc1 (stereo not drawn) | 12% and 8%
O/N=C(/c1cccnc1Oc1c(F)cccc1F)N1CCC2CCCCC2C1 (stereo not drawn) | -13%
CCOc1ccccc1-c1nc(CNc2ccccc2)co1 | 6%
FC(F)(F)Oc1ccc(CNCc2coc(-c3ccc(Br)cc3)n2)cc1 | 8%
Cc1ccc(/C(=N/O)NC2CC2)c(OCc2ccncc2)n1 | 19%
COC(=O)C1CCN(Cc2coc(-c3cccc(F)c3)n2)CC1 | 6%
CN1CCCC1CCN/C(=N\O)c1cccnc1Oc1cccc(C(F)(F)F)c1 (stereo not drawn) | 3%
Cc1ccc(/C(=N/O)NC2CCc3ccccc32)c(Oc2cc(Cl)ccc2Cl)n1 (stereo not drawn) | -38%
O/N=C(\NCc1ccccc1F)c1ccnc(Oc2ccc(F)c(Cl)c2)c1 | 44%
Cc1ccc(/C(=N/O)NCC2CC2)c(Oc2cc(Cl)ccc2Cl)n1 | -4%
CN(Cc1coc(-c2ccccc2Cl)n1)CC1OCCO1 | 8%
CCC(C)(C)N/C(=N\O)c1ccc(C)nc1Oc1ccc(F)c(Cl)c1 | -27%
CCOc1ccc(-c2nc(CN(CC)C(C)(C)C)co2)cc1 | 6%

Compound | % inhibition
O/N=C(/c1ccnc(Oc2ccc(Cl)cc2)c1)N1CCCCC1 | 23%
COCCN(Cc1coc(-c2cccc3ccccc23)n1)C(C)C | 6%
CC1CCCCC1NCc1coc(-c2ccccc2Br)n1 (stereo not drawn) | 11%
COc1ccccc1Oc1ncccc1/C(=N/O)N1C(C)CCCC1C (stereo not drawn) | 9%
CCCCN(CC#N)Cc1coc(-c2ccc(OC)cc2)n1 | 1%
Clc1ccccc1-c1nc(CNC2CCN(Cc3ccccc3)CC2)co1 | 20%
Cc1cc(C)cc(CN/C(=N\O)c2ccc(Oc3cccc(C)c3)nc2)c1 | 19%
COc1cccc(CN/C(=N\O)c2ccnc(Oc3cc(Cl)ccc3Cl)c2)c1 | 11%
COCCN(Cc1coc(-c2ccc(OC)cc2)n1)C(C)C | -10%
COc1ccc(Oc2nc(C)ccc2/C(=N/O)N2CCCC2C)cc1 (stereo not drawn) | -10%
Fc1ccc(N2CCN(Cc3coc(-c4ccccc4Br)n3)CC2)cc1 | -6%
COCCN/C(=N\O)c1ccnc(Oc2ccc(C)cc2C)c1 | 6%
COCCN(/C(=N\O)c1ccc(C)nc1Oc1cccc(C)c1)C(C)C | 23%
CCOc1ccccc1-c1nc(CN2CCN(c3cccc(OC)c3)CC2)co1 | -3%
N#CCCN(Cc1ccccc1)Cc1coc(-c2ccc(F)cc2)n1 | -7%
Cc1cc(C)cc(CN/C(=N\O)c2ccnc(Oc3cccc4ccc(C)nc34)c2)c1 | 18%
COc1ccc(-c2nc(CNC(C)c3ccccc3)co2)cc1 (stereo not drawn) | 3%
COc1ccccc1CN/C(=N\O)c1ccc(C)nc1OC1CCC1 | 6%
Cc1cc(C)cc(Oc2ccc(/C(=N/O)NCC(C)C)cn2)c1 | 90%
CC1CCCN1/C(=N\O)c1cccnc1Oc1ccc(Cl)cc1 (stereo not drawn) | -13%
FC(F)(F)c1ccc(-c2nc(CNCc3ccccc3C(F)(F)F)co2)cc1 | 0%
CC(NCc1coc(-c2ccc(Cl)cc2Cl)n1)C(C)(C)C (stereo not drawn) | 55%

Compound | % inhibition
CC1CC(C)CN(/C(=N\O)c2cccnc2Oc2c(F)cccc2F)C1 (stereo not drawn) | 28%
CCc1ccc(Oc2ncccc2/C(=N/O)n2ccnc2)cc1 | 3%
COC(=O)C1CCN(/C(=N\O)c2ccnc(Oc3ccc(F)c(Cl)c3)c2)CC1 | -5%
COC(=O)c1cn(Cc2coc(-c3ccc(Br)cc3)n2)cn1 | 16%
O/N=C(\NCC1CC1)c1ccc(Oc2cccc3c2CCCC3)nc1 | 77%
COc1ccc(CNCc2coc(-c3ccc(F)cc3)n2)cc1OC | -5%
CN(CCc1ccccc1)Cc1coc(-c2ccc(Cl)cc2Cl)n1 | 11%
c1ccc2c(-c3nc(CN4CCC5(CC4)OCCO5)co3)cccc2c1 | 1%
COc1ccc(CN/C(=N\O)c2cccnc2Oc2ccccc2)cc1 | 14%
COCCN(CCOC)Cc1coc(-c2ccc(Cl)cc2Cl)n1 | 6%
Cc1ccc(/C(=N/O)NCc2ccccc2C)c(Oc2cccc(C(C)C)c2)n1 | 2%
O/N=C(\NCc1ccccc1)c1ccc(Oc2cc(Cl)ccc2Cl)nc1 | 31%
CCOc1cccc(-c2nc(CNCCc3cccc(OC)c3)co2)c1 | 8%
CN(Cc1cccnc1)/C(=N\O)c1ccnc(Oc2cccc(F)c2)c1 | 2%
COCCN(/C(=N\O)c1ccc(C)nc1Oc1ccc(SC)c(C)c1)C(C)C | 9%
COc1cccc(-c2nc(CNC34C[C@H]5C[C@@H](C3)C[C@@H](C4)C5)co2)c1 | 85%
C=COCCCNCc1coc(-c2ccc(C(C)(C)C)cc2)n1 | 53%
COc1ccc(Oc2nc(C)ccc2/C(=N/O)NCCN(C)C)cc1 | 0%
CC(NCc1coc(-c2ccccc2Br)n1)C1CCCCC1 (stereo not drawn) | -30% and -35%
CC1CCC(N/C(=N\O)c2ccnc(Oc3ccc(F)c(Cl)c3)c2)CC1 (stereo not drawn) | 42%
COCCN(/C(=N\O)c1ccnc(Oc2ccc(Cl)cc2)c1)C(C)C | 28%
C=CCN1CCN(/C(=N\O)c2ccnc(Oc3ccc(C)c4c3CCC4)c2)CC1 | 22%

Compound | % inhibition
Cc1ccc(/C(=N/O)NC2CCc3ccccc32)c(Oc2ccc(F)c(F)c2)n1 (stereo not drawn) | 20%
COc1ccc(NCc2coc(-c3ccc(OC)cc3)n2)cc1 | 9%
CN(C)CCN(C)Cc1coc(-c2ccc(O)cc2)n1 | 7%
CC(NCc1coc(-c2ccccc2Br)n1)c1cccc2ccccc12 (stereo not drawn) | 9% and -3%
O/N=C(/c1cccnc1Oc1ccc(Cl)cc1)N1CCC2CCCCC2C1 (stereo not drawn) | -20%
COc1ccc(OC)c(NCc2coc(-c3ccc(C)cc3)n2)c1 | 0%
COc1ccc(Oc2cc(/C(=N/O)Nc3ccccc3)ccn2)cc1 | 15%
Cc1ccc(Oc2ccc(/C(=N/O)N3CCN(c4ccccc4)CC3)cn2)c(C)c1 | 18%
COc1ccc(CNCc2coc(-c3cccc(F)c3)n2)cc1OC | 13%
O/N=C(\NC1CCCC1)c1ccnc(Oc2cc(Cl)ccc2Cl)c1 | 94%
CC1CC(C)CN(/C(=N\O)c2ccnc(Oc3ccc(Cl)cc3)c2)C1 (stereo not drawn) | 67%
CN(Cc1coc(-c2ccco2)n1)C1CCCCC1 | 11%
CCCN/C(=N\O)c1ccc(Oc2cc(C)cc(C)c2)nc1 | 20%
Cc1ccc(Oc2cc(/C(=N/O)NC3CCCC3)ccn2)c2c1CCC2 | 11%
CCc1ccc(Oc2ncccc2/C(=N/O)NCCOC)cc1 | 86%
CN(Cc1coc(-c2ccc(C(F)(F)F)cc2)n1)CC1OCCO1 | -7%
CN(Cc1coc(-c2ccc(F)cc2)n1)C(c1ccccc1)c1ccccc1 | -2%
Cc1cc(Oc2ccc(/C(=N/O)NCc3cc(F)cc(F)c3)cn2)cc(C(C)C)c1 | 17%
CC1(C)[C@H]2CC[C@@H](CNCc3coc(-c4cccc5ccccc45)n3)[C@@H]1C2 | 73%
Cc1ccc(N(C)Cc2coc(-c3cccc4ccccc34)n2)cc1 | 6%
